The nature of assay [1]: E. coli DRC41 culture turbidity changes, primary screen, E. coli filamentation inducer project, strain DRC41, OD650, 48 h (AID 1152).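 Also: E. coli MC1000 strain DRC41 lacking acrAB efflux pump and sulA.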 To be noted: E. coli DRC41 (acrAB sulA), higher = more signal, called active from +8 up or from −8 down.
Assay [2] in a line: small-molecule binders of probe aLefty1, primary screen, biochemical, small-molecule microarray, 635/667 nm fluorescence (AID 1153).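 Also: score merges spot fluorescence with signal-to-noise ratio from the scanned slide images.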 The settings on record: higher = more signal.
Assay [3] is described as follows: PSAC antagonists in infected red cells, primary screen, cell-based, P. falciparum Indochina, OD700, 1 h (AID 1154). To be noted: P. falciparum Indochina infected RBC osmotic lysis, higher = more signal, called active from +8 up or from −8 down.
The nature of assay [4]: PSAC antagonists in infected red cells, primary screen, cell-based, P. falciparum Indochina, OD700, 2 h (AID 1155).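 Also: lysis reports solute entry through the parasite surface anion channel PSAC; channel blockers reduce lysis of infected cells.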 The settings on record: P. falciparum Indochina infected erythrocytes, osmotic lysis OD700; higher = more signal, called active from +8 up or from −8 down.
Assay [5] is described as follows: osmotic lysis modulators in infected erythrocytes, primary screen, PSAC antagonist project, cell-based, P. falciparum Indochina, OD700, 3 h (AID 1156). To be noted: higher = more signal, called active from +8 up or from −8 down.
The nature of assay [6]: PSAC antagonists in infected red cells, primary screen, cell-based, P. falciparum Indochina, OD700, 18 h (AID 1157). To be noted: P. falciparum Indochina infected erythrocytes, osmotic lysis OD700, 18 h; higher = more signal, called active from +8 up or from −8 down.
Assay [7] is described as follows: modulators of S6 phosphorylation in cells, primary screen, cell-based, A549, cytoblot, luminescence, serum-stimulated (AID 1158).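 Also: serum-stimulated A549 lung adenocarcinoma cells; signal is phosphorylated S6 detected by cytoblot immunostaining with HRP secondary.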 To be noted: A549 phospho-S6 cytoblot, 5 h, higher = more signal.
Assay [8] concerns the target NADPH oxidase 2 (Homo sapiens) (UniProt P04839). The assay can be described thus: NOX2-dependent H2O2 signal modulators, primary screen, NOX inhibitor project, cell-based, HEK293-NOX2, PMA-stimulated, Amplex Red fluorescence (AID 1159). Also: test concentration not given here. To be noted: 45 min, higher = more signal, called active from +8 up or from −8 down.
Assay [9] concerns the target NADPH oxidase 4 (Homo sapiens) (UniProt Q9NPH5). The assay can be described thus: NOX4-dependent H2O2 signal modulators, primary screen, NOX inhibitor project, cell-based, HEK293-NOX4, tetracycline-induced, Amplex Red fluorescence (AID 1160). The settings on record: 45 min, higher = more signal, called active from +8 up or from −8 down.
Assay [10] has as its target NADPH oxidase 5 (Homo sapiens) (UniProt Q96PH1). The assay can be described thus: NOX5-dependent H2O2 signal modulators, primary screen, NOX inhibitor project, cell-based, HEK293-NOX5, Amplex Red fluorescence (AID 1161). To be noted: HEK293-NOX5, ionomycin, 45 min, higher = more signal.
Assay [11] in a line: A549 cell viability effects, profiling panel, calcein-AM fluorescence, 48 h, basal (AID 1162). Also: test concentration not given here. The settings on record: higher = more signal.
Assay [12] in a line: adipocyte viability effects, profiling panel, cell-based, 3T3-L1 adipocytes, calcein-AM fluorescence, 48 h, basal (AID 1163). Also: test concentration not given here. To be noted: 3T3-L1 adipocytes viability, higher = more signal.
Assay [13] is described as follows: HepG2 cell viability effects, profiling panel, calcein-AM fluorescence, 48 h, basal (AID 1164). Also: test concentration not given here. The settings on record: higher = more signal.
A short description of assay [14]: MM1S cell viability effects, profiling panel, calcein-AM fluorescence, 48 h, basal (AID 1165).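 Also: viability of MM1S multiple myeloma cells under basal unstimulated conditions; test concentration not given here.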 The settings on record: higher = more signal.
Assay [15] in a line: basal RPMI8226 viability, no added stimulus, profiling panel, cell-based, calcein-AM fluorescence, 48 h, PK04 Diversity Set (AID 1166).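 Also: cells grown under basal conditions without added stimulus; test concentration not given here.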 To be noted: RPMI8226 myeloma viability, higher = more signal.
A short description of assay [16]: basal HepG2 mitochondrial membrane potential changes, profiling panel, cell-based, JC-1 fluorescence, 24 h, 100 nL compound (AID 1167). Also: test concentration not given here. The settings on record: higher = more signal.
The nature of assay [17]: basal 3T3-L1 adipocyte mitochondrial potential changes, profiling panel, cell-based, JC-1 fluorescence, 3T3-L1 adipocytes, 24 h, 100 nL compound (AID 1168). Also: test concentration not given here. To be noted: JC-1 mitochondrial fluorescence, higher = more signal, called active from +8 up or from −8 down.
A short description of assay [18]: basal RPMI8226 mitochondrial membrane potential changes, profiling panel, cell-based, JC-1 fluorescence, 24 h, 100 nL compound (AID 1169). Also: test concentration not given here. To be noted: RPMI8226 myeloma, JC-1 mitochondrial potential fluorescence, higher = more signal.
Assay [19] can be described thus: basal MM1S mitochondrial membrane potential changes, profiling panel, cell-based, JC-1 fluorescence, 24 h, 100 nL compound (AID 1170). Also: test concentration not given here. To be noted: higher = more signal.
A short description of assay [20]: A549 lung cancer cell viability effects, profiling panel, resazurin fluorescence, 24 h, PK04 Diversity Set (AID 1171). Also: test concentration not given here. The settings on record: higher = more signal, called active from +8 up or from −8 down.

Calls of active or inactive are those of the source.

Chain of NADPH oxidase 5 (Homo sapiens) (Q96PH1 whole entry, looked up): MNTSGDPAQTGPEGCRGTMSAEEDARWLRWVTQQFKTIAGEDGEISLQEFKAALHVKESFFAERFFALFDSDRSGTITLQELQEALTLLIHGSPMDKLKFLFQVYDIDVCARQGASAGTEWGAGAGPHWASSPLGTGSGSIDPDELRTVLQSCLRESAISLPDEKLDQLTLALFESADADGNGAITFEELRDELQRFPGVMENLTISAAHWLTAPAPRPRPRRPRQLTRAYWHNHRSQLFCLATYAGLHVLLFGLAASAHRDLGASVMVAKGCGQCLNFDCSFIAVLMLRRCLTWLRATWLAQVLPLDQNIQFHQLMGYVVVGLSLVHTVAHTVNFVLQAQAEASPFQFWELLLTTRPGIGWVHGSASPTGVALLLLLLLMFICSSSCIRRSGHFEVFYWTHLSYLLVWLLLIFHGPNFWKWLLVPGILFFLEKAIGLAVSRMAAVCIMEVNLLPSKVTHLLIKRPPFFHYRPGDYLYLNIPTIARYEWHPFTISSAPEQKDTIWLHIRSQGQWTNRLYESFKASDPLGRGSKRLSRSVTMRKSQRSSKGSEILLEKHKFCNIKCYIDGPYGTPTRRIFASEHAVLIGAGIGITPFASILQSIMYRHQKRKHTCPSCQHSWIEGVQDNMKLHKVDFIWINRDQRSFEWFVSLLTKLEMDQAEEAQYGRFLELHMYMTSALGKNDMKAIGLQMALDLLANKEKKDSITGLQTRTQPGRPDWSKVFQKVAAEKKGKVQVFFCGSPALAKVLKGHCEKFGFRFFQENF
Chain of NADPH oxidase 4 (Homo sapiens) (Q9NPH5 whole entry, looked up): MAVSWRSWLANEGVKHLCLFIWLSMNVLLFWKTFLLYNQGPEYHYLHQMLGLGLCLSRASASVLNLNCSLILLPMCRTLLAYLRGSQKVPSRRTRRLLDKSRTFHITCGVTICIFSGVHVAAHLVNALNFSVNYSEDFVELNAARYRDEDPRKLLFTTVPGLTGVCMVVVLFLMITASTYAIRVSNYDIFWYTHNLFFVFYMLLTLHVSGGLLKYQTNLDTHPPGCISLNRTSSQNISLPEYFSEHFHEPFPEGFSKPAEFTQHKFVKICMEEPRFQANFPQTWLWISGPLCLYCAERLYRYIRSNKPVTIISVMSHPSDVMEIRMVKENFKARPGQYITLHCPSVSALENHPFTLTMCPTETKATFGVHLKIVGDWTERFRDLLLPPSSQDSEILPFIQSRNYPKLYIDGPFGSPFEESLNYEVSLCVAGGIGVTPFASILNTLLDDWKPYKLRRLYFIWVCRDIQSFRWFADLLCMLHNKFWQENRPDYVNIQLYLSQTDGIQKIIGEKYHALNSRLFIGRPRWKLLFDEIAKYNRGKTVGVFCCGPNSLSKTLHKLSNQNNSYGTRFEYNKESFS
Chain of NADPH oxidase 2 (Homo sapiens) (P04839 whole entry, looked up): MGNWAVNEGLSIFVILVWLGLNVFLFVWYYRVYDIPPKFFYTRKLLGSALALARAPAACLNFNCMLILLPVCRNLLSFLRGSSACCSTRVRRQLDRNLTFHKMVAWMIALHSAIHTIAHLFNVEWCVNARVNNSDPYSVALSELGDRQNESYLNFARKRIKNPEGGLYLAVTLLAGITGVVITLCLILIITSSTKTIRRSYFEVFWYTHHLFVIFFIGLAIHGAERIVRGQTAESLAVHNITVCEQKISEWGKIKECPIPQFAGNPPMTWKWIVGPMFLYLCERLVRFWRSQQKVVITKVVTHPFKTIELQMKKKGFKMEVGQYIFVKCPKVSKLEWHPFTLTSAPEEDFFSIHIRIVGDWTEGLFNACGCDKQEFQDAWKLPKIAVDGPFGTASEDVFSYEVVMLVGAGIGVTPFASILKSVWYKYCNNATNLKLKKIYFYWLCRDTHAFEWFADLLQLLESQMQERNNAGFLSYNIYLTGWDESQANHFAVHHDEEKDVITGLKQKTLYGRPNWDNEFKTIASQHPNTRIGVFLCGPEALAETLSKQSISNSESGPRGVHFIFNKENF

As to `[N-]=[N+]=NCc1ccccc1[C@@H]1OC(c2ccc(OCCCO)cc2)=N[C@]1(Cc1ccccc1)C(=O)O`, the z-score in assay [1] is -0.235 (inactive); in [3] it was 15.6 (active); in assay [4] it was 2.07 (inactive); in assay [5], -0.143 (inactive); in assay [6], 0.786 (inactive); in assay [7], -0.117. The z-score in assay [8] is 0.174 (inactive); in assay [9], 1.1 (inactive); in assay [10], 1.74; in assay [11], 0.211; in assay [12], 0.333; in assay [13] it was 0.865. Also, the z-score was 0.229 in assay [14]; -0.767 in [15]; -0.00992 in assay [16]; -1.01 (inactive) in assay [17]; -0.0434 in assay [18]; -0.969 in assay [19]. Also, the z-score in [20] is 0.45 (inactive). This compound returned a composite z-score in assay [2] of 0.0429.

Take `COC(=O)c1c(CC[C@@H](CO)NC(=O)Nc2ncn[nH]2)oc(C(=O)Cc2ccccc2)c1C(=O)OC`: the z-score is -0.862 (inactive) in assay [1]; 0.658 (inactive) in assay [3]; 0.22 (inactive) in assay [4]; -0.641 (inactive) in assay [5]; 0.0651 (inactive) in assay [6]; 0.0642 in assay [7]. The z-score was -1.16 (inactive) in assay [8]; -0.331 (inactive) in [9]; -0.53 in assay [10]; -0.0782 in assay [11]; -0.927 in [12]; -0.314 in [13]. In addition, the z-score in [14] was 0.226; in assay [15], 0.343; in assay [16], -0.808; in [17] it was 0.765 (inactive); in [18], 0.0444; in assay [19], -0.286. The z-score in [20] was 0.199 (inactive). The compound also yielded a composite z-score in assay [2] of 0.0751.

For `COCCOC(=O)N1C(=O)[C@@]2(c3cc(C#CCCO)ccc31)[C@H](C(=O)NC[C@H](O)c1ccccc1)[C@H]1C(=O)O[C@H](c3ccccc3)[C@H](c3ccccc3)N1[C@@H]2c1ccc(OCCO)cc1`, the z-score in [1] was 1.96 (inactive); in assay [3] it was 3.45 (inactive); in assay [4] it was 1.02 (inactive); in assay [5] it was -0.431 (inactive); in assay [6] it was 0.212 (inactive); in assay [7], 0.568. Further, the z-score in assay [8] is 1.75 (inactive); in assay [9] it was 1.13 (inactive); in assay [10] it was -0.0265; in [11] it was -0.339; in assay [12], 1.22; in [13], -0.981. The z-score is -0.97 in [14]; -0.304 in assay [15]; -1.25 in [16]; 0.623 (inactive) in assay [17]; -0.8 in assay [18]; -0.904 in [19]. In addition, the z-score in [20] is 1.21 (inactive). For the same compound, the composite z-score in assay [2] was -0.0276.

Regarding `COC(=O)[C@@]1(Cc2ccc(F)cc2)[C@H]2c3cc(C(=O)N4CCCC4)n(CCc4ccc(OC)c(Br)c4)c3C[C@H]2CN1C(=O)c1ccccc1`, the z-score is -0.71 (inactive) in [1]; 7.48 (inactive) in assay [3]; 1.5 (inactive) in [4]; 0.248 (inactive) in [5]; 1.33 (inactive) in [6]; 0.0028 in [7]. For the same compound, the z-score in assay [8] is 0.0756 (inactive); in assay [9] it was 0.742 (inactive); in assay [10], 0.98; in [11] it was -1.58; in assay [12], -0.483; in assay [13], -2.5. Moreover, the z-score in assay [14] is -1.66; in assay [15], -4.69; in [16], 0.275; in assay [17], -0.317 (inactive); in [18], -0.626; in assay [19] it was -2.09. Besides, in [20], the z-score is -2.3 (inactive). Also, the composite z-score in assay [2] stood at 1.2.

As for `OCCCc1cc[n+](Cc2cccc(OC(F)(F)F)c2)cc1`, the z-score in [1] is -0.123 (inactive); in [3], 0.514 (inactive); in [4], 0.816 (inactive); in assay [5] it was 1.54 (inactive); in assay [6], 0.916 (inactive); in assay [7], 0.211. The z-score in [8] is 0.972 (inactive); in assay [9] it was -0.285 (inactive); in assay [10], 0.384; in [11], -0.0193; in assay [12], 0.997; in [13], -1.18. Moreover, the z-score is 0.277 in assay [14]; -1.86 in [15]; 1.14 in assay [16]; -0.487 (inactive) in assay [17]; -0.0293 in [18]; -0.978 in [19]. In addition, in assay [20], the z-score was 0.484 (inactive). In assay [2], the composite z-score was determined as 0.363.

As for `C=CCNC(=O)[C@@H]1[C@H]2C(=O)O[C@H](c3ccccc3)[C@H](c3ccccc3)N2[C@H](c2ccccc2OCCO)[C@@]12C(=O)N(C(=O)OCCOC)c1ccc(C#CCC(C(=O)OC)C(=O)OC)cc12`, the z-score in assay [1] is 0.0535 (inactive); in assay [3], 1.78 (inactive); in [4], 0.931 (inactive); in assay [5], 0.222 (inactive); in assay [6] it was 0.506 (inactive); in assay [7], 0.273. Further, the z-score in assay [8] was 0.793 (inactive); in [9], 0.966 (inactive); in assay [10], 1.07; in [11] it was 0.136; in [12] it was -0.609; in assay [13], -0.592. Moreover, the z-score in assay [14] is -0.794; in assay [15], -1.57; in assay [16], 0.408; in [17], 0.618 (inactive); in assay [18] it was -0.802; in [19], -1.35. In assay [20], the z-score was 1.31 (inactive). Besides, the composite z-score in assay [2] was 1.51.

As for `COc1ccc([Si](C)(C)[C@H]2[C@H](CCO)O[C@@]3(C(=O)N(Cc4cccc(N5C(=O)c6cccc7cccc5c67)c4)c4ccccc43)[C@@H]2C)cc1`, the z-score in assay [1] is 0.0084 (inactive); in [3] it was 1.54 (inactive); in [4] it was 2.2 (inactive); in assay [5], 0.712 (inactive); in assay [6] it was 1.31 (inactive); in [7], 1.26. Also, the z-score in assay [8] was -0.139 (inactive); in [9], 0.61 (inactive); in assay [10] it was 1.6; in assay [11], -1.02; in assay [12], 0.894; in assay [13], -3.98. Also, the z-score was -2.97 in assay [14]; -4.23 in assay [15]; -0.139 in assay [16]; 1.49 (inactive) in [17]; -1.02 in [18]; -1.34 in [19]. Moreover, the z-score in assay [20] is -2.92 (inactive). In addition, the composite z-score in assay [2] is -0.012.

In the case of `C=CC[C@@]1(C(N)=O)N=C(c2ccc(OCCCO)cc2)O[C@@H]1c1ccccc1N=[N+]=[N-]`, the z-score in assay [1] is 1.3 (inactive); in assay [3] it was 32.8 (active); in assay [4] it was 32.6 (active); in assay [5], 4.04 (inactive); in assay [6] it was 3.37 (inactive); in [7] it was 0.305. Moreover, the z-score in assay [8] is 0.039 (inactive); in [9], -0.164 (inactive); in assay [10], -1.76; in [11] it was 1.38; in [12], 1.01; in [13], 0.314. For the same compound, the z-score in [14] was -0.35; in assay [15], -0.0394; in assay [16] it was -0.00877; in assay [17], 0.875 (inactive); in assay [18], -0.327; in assay [19] it was 0.759. In addition, the z-score in assay [20] is 1.02 (inactive). The same compound returned a composite z-score in [2] of 0.355.
